Data taken from PubChem BioAssay (NCATS).
Results filed as inconclusive are left out. Calls of active or inactive are those of the source. The call rests on the fitted dose curve; in most records, active means well fitted inhibition curve with a large enough effect; inconclusive means small, poorly fitted or top-dose-only effect; inactive means no such curve, though single readings can be large or run the other way. Peptide text beside a SMILES is read from it.

Assay: S16 Schwann cell PMP22 intronic element firefly luciferase assay (AID 624032); further: nearly all actives have a fitted effect of over 30% in size
Details: S16 rat Schwann cells, PMP22 element FLuc, 24 h; series mostly up to 25.7 µM; activity change, negative = inhibition: at the top concentration
From the text: Charcot-Marie-Tooth-Association [CMTA]
National Center for Advancing Translational Sciences [NCATS]
Charcot-Marie-Tooth (CMT) disease was first characterized by Jean-Martin Charcot and Pierre Marie in France and, independently, by Howard Henry Tooth in England in 1886. CMT is one of the most common inherited neurological diseases, affecting approximately 1 in 2,500 Americans. […] The most prevalent type of CMT is known as CMT1A and caused by a duplication of the PMP22 gene which leads to over-expression of this protein. PMP22 is a glycosylated intrinsic membrane protein accounting for 2-5% of the myelin protein content, and its over-expression results in demyelination and subsequently axonal loss.
A pair of cellular transcription-based assays was developed in the S16 rat Schwann cell lines (Hai, M., et al., 2002) stably transfected with orthogonal reporters - firefly luciferase (Fluc) and beta-lactamase (beta-Lac) - whose expression is driven by an intronic regulatory element of the PMP22 gene (Jones, E.A., et al., 2011) to recapitulate endogenous expression of PMP22. The current assay employs Fluc to report on PMP22 expression. A comprehensive library of approved drugs, the NCGC Pharmaceutical Collection (Huang, R., et al., 2011), was screened in the cross-validating platform of the orthogonal reporter assays to identify drug modulators inhibitory towards PMP22 expression.
A set of counter-screens was devised to address non-specific activity of the library. An ATP-dependent CellTiter-Glo assay (developed by Promega Corp) was utilized to control cell viability. In addition, biochemical Fluc enzyme assay was performed to assess direct inhibition of the Fluc enzymatic activity.
Hai, M., Muja, N., DeVries, G.H., Quarles, R.H. and Patel, P.I. Comparative analysis of Schwann cell lines as model systems for myelin gene transcription studies. J Neurosci Res, 2002. 69(4): pp 497-508
Huang, R., Southall, N., Wang, Y., Yasgar A., Shinn P., Jadhav, A. , Nguyen, D.-T. and Austin, C.P., The NCGC pharmaceutical collection: a comprehensive resource of clinically approved drugs enabling repurposing and chemical genomics. Sci Transl Med, 2011. 3(80): p. 80ps16.
S16 Schwann cell PMP22 intronic element firefly luciferase assay
The FLuc-expressing S16 cells were seeded in white solid 1536-well plates at between 500-750 cells/4uL in DMEM medium containing 10% FBS, w/o phenol red. After overnight incubation at 37 degree Celsius/5% C02, 23 nL of compounds or DMSO were delivered to each well using a pin tool, followed by 24h-incubation at 37 degree Celsius/5% C02. Then 4 uL ONE-Glo luminescent substrate mix (Promega) was added to each well. Luminescence was measured on a ViewLux plate reader (Perkin Elmer). The % activity was determined by normalizing to the average readings of PTC124 (a positive control) - treated cells relative to DMSO-treated cells (0% Activity). The concentration-effect curves were then classified based on curve quality (r2), response magnitude and degree of measured activity.
Potency means the concentration at half of the fitted maximal effect.

SMILES | activity change, negative = inhibition | Potency
CNC1CC(N)[C@H](O)[C@@H](O[C@@H]2OC(CO)C3OC4(OC(C(N)CO)C(O)C(O)C4O)O[C@@H]3[C@H]2O)C1O (stereo not given in full) | -5.15% [at 57.5 µM] (inactive) | 
CC[C@@H]1OC(=O)[C@H](C)[C@H](O[C@@H]2C[C@](C)(OC)[C@H](O)[C@H](C)O2)[C@H](C)[C@H](O[C@@H]2O[C@@H](C)C[C@@H](N(C)C)[C@@H]2O)[C@](C)(O)C[C@H](C)C(=NOCOCCOC)[C@H](C)[C@H](O)[C@]1(C)O | -7.86% (inactive) | 
CN1CCO[C@H](c2ccccc2)c2ccccc2C1 | 1.42% (inactive) | 
O=C1O[C@@H]([C@@H](O)CO)[C@@H](O)[C@H]1O | -20.6% [at 57.5 µM] (inactive) | 
COc1ccc(CC(N)C(=O)NC2C(CO)OC(n3cnc4c(N(C)C)ncnc43)C2O)cc1 (stereo not given) |  | 1280 nM (active)
CC1C2CCC3C4CC=C5CC(N(C)C)CC[C@@]5(C)C4CC[C@@]32CN1C (stereo not given in full) | -16.3% [at 57.5 µM] (inactive) | 
Cc1ccsc1/C=C\C1=NCCCN1C | -11% (inactive) | 
CNC1C(OC2C(O[C@@H]3C(O)C(O)[C@@H](N=C(N)N)C(O)C3N=C(N)N)OC(C)[C@@]2(O)CO)OC(CO)C(O)C1O (stereo not given in full) | 11.6% [at 57.5 µM] (inactive) | 
O=C(O)CN(CC(=O)O)Cc1cc2c(-c3ccccc3C(=O)O)c3cc(CN(CC(=O)O)CC(=O)O)c(=O)cc-3oc2cc1O | -4.42% [at 57.5 µM] (inactive) | 
CC(=O)C[C@H](c1ccc([N+](=O)[O-])cc1)c1c(O)c2ccccc2oc1=O | -9.04% (inactive) | 
CC(C)=CCC[C@](C)(O)C1CC=C(C)CC1 (stereo not given in full) | 13.8% [at 57.5 µM] (inactive) | 
CN[C@H]1[C@H](O)[C@@H](O[C@@H]2[C@H](O)[C@@H](O[C@H]3OC(CN)=CC[C@H]3N)[C@@H](N)C[C@H]2N)OC[C@@]1(C)O | 4.55% (inactive) | 
C[C@]12C=CC(=O)C=C1CCC1C2C(O)C[C@]2(C)C1CC[C@]2(O)C(=O)CO (stereo not given in full) | 18.8% [at 57.5 µM] (inactive) | 
N[C@@H]1C(O)OC(CO)C(O)C1O (stereo not given in full) | -11.1% [at 57.5 µM] (inactive) | 
CC1(C)O[C@@H]2C[C@H]3[C@H]4C[C@H](F)C5=CC(=O)CC[C@]5(C)[C@@H]4[C@H](O)C[C@]3(C)[C@]2(C(=O)CO)O1 | -10.1% (inactive) | 
C#C[C@@]1(O)CC[C@@H]2[C@@H]3CCC4=C(CCC(=O)C4)[C@H]3CC[C@]21C |  | 3890 nM (active)
CS(=O)(=O)c1ccc([C@H](O)[C@H](CF)NC(=O)C(Cl)Cl)cc1 | 0.486% (inactive) | 
COc1ccc2cc1Oc1ccc(cc1)CC1c3c(cc4c(c3Oc3cc5c(cc3OC)CCN(C)C5C2)OCO4)CCN1C (stereo not given) | 2.57% [at 57.5 µM] (inactive) | 
CC[C@H]1NC(=O)c2cc(S(N)(=O)=O)c(Cl)cc2N1 | 5.06% (inactive) | 
CC1(C)S[C@H]2C(NC(=O)[C@@H](N)c3ccc(O)cc3)C(=O)N2[C@@H]1C(=O)O (stereo not given in full) | 14% [at 57.5 µM] (inactive) | 

SMILES | activity change, negative = inhibition | Potency
NS(=O)(=O)c1cc2c(cc1Cl)N[C@@H](C(Cl)Cl)NS2(=O)=O | -9.6% (inactive) | 
CCN(CC)[C@@H](C)CN1c2ccccc2Sc2ccccc21 | 0.836% (inactive) | 
COc1ccc2cc(C(C)CO)ccc2c1 (stereo not given) | 10.3% [at 57.5 µM] (inactive) | 
CCOC(=O)[C@H](CCc1ccccc1)N[C@@H](C)C(=O)N1[C@H](C(=O)O)C[C@H]2CCC[C@@H]21 | -26.9% [at 57.5 µM] (inactive) | 
C[C@@H]1O[C@H](O[C@@H]2\C=C/C=C\C=C/C=C\C[C@H](C)OC(=O)/C=C\[C@H]3O[C@@H]3C[C@H](O)C[C@]3(O)C[C@@H](O)[C@@H](C(=O)O)[C@H](C2)O3)[C@@H](O)[C@H](N)[C@@H]1O (stereo in doubt) | -4.09% [at 57.5 µM] (inactive) | 
COc1c(O[C@H]2O[C@@H](CO)[C@@H](O)[C@@H](O)[C@@H]2O)cc2c(c1OC)-c1ccc(SC)c(=O)cc1[C@H](NC(C)=O)CC2 | 15.1% (inactive) | 
CC(=C(CCOP(=O)(O)O)SC(=O)c1ccccc1)N(C=O)Cc1cnc(C)nc1N | 3.71% (inactive) | 
C[C@@H](CNC1CCCCC1)OC(=O)c1ccccc1 | -8.82% (inactive) | 
CO[C@]1(NC(=O)[C@H](C(=O)O)c2ccc(O)cc2)C(=O)N2C(C(=O)O)=C(CSc3nnnn3C)CO[C@H]21 | -13.1% (inactive) | 
COC(=O)C(Cc1ccccc1)NC(=O)C(N)CC(=O)O (stereo not drawn) (H-Asp-Phe-OMe; configuration not given here) | 32.6% [at 57.5 µM] (inactive) | 
CC(=O)[C@@H]1CC[C@@H]2[C@@H]3C[C@H](C)C4=CC(=O)CC[C@@]4(C)[C@H]3[C@H](O)C[C@]21C | 14% (inactive) | 
OCC1O[C@H](OC2C(CO)O[C@@](O)(CO)C2O)C(O)C(O)C1O (stereo not given in full) | 50.5% [at 57.5 µM] (inactive) | 
NC(=O)c1cc[n+](CC2=C(C(=O)[O-])N3C(=O)[C@@H](NC(=O)Cc4cccs4)[C@@H]3SC2)cc1 | -4.18% (inactive) | 
Nc1nc2ncc(CNc3ccc(C(=O)NC(CCC(=O)O)C(=O)O)cc3)nc2c(=O)[nH]1 (stereo not given) | -8.41% [at 57.5 µM] (inactive) | 
CC(=O)OC1CCC2C3CCc4cc(O)ccc4C3CCC12C (stereo not given) | -31.5% [at 57.5 µM] (inactive) | 
CCOC(=O)C1=CC(OC(CC)CC)C(NC(C)=O)C(N)C1 (stereo not given) | 11.1% [at 57.5 µM] (inactive) | 
CCC(CCC(C)C1CCC2C3CC=C4CC(O)CC[C@@]4(C)C3CC[C@@]12C)C(C)C (stereo not given in full) | -25.3% [at 57.5 µM] (inactive) | 
NCC1CCC(N)C(O[C@@H]2C(O)[C@H](O[C@H]3OC(CO)C(O)C(N)C3O)[C@@H](N)C[C@H]2N)O1 (stereo not given in full) | 12.8% [at 57.5 µM] (inactive) | 
CCC1OC(=O)CC(O)C(C)[C@@H](O[C@@H]2OC(C)[C@H](O[C@@H]3C[C@@](C)(O)C(O)C(C)O3)C(N(C)C)C2O)[C@H](CC=O)CC(C)C(=O)/C=C/C(C)=C/[C@@H]1COC1OC(C)C(O)C(OC)[C@@H]1OC (stereo not given in full) | -5.4% [at 57.5 µM] (inactive) | 
CN(C)CCCOC1C(C(O)CO)OC2OC(C)(C)O[C@@H]21 (stereo not given in full) | 52.3% [at 57.5 µM] (inactive) | 
